Most compounds without a hit are left out; they make up all but 2.4% or so of the library.
D2 ag-1: agonists of human D2 dopamine receptor. P14416. HEK293 T-REx D2 cells, calcium flux agonist mode. activation, % at 2 µM. actives 0.53% (n = 340,000). AID 485358;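 active = activation over 3 SD above normal in the single-dose calcium agonist read, cut at about 30% in these data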
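Tetracycline-induced HEK293 T-REx cells with force-coupled D2 receptor, plated overnight at 30 C, loaded with no-wash calcium dye. After a 10 s baseline, compound was pin-added and calcium flux read kinetically for 180 s; calcium rises flagged agonists.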
D2 PAM-1: positively modulates the human D2 dopamine receptor allosterically; actives 0.34% (n = 340,000); potentiation, % at 10 µM; HEK293 T-REx D2, calcium flux, EC20 dopamine potentiation;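 active = potentiation over 3 SD above the plate norm, cut at about 30% in these data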
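Potentiation of an EC20 dopamine calcium response is measured in a force-coupled, tetracycline-inducible Hek293 Trex D2 line. Compound-only kinetic reads over 180 s flag agonists before dopamine addition.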
D2 PAM-2: potentiates the human D2 dopamine receptor allosterically | P14416 | DiscoveRx D2 beta-arrestin cells, luminescence, 90 min; 100% = 57 uM dopamine signal | actives 0.23% (n = 360,000) | potentiation, % (no concentration beside the values); in the data active = potentiation above about 50%; inconclusive = mostly about 30% to 49%
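D2 cells co-treated with compound plus 50 nM dopamine (EC20) for 90 min at 37 deg C to detect potentiation. Beta-arrestin recruitment was read as enzyme-fragment luminescence after 1 h at ambient temperature. Full response was set by 57 uM dopamine.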
D2 antag: D2 dopamine receptor (human) antagonism | HEK293 TREx D2 cells, calcium flux, dopamine EC80 | actives 2% (n = 340,000) | P14416 | AID 485344 | inhibition, % at 10 µM; in the data active = inhibition above about 30%; inactive = below that, where a call was filed
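Cells plated overnight at 30 C with tetracycline; no-wash calcium dye, 30–90 min RT; 10 s baseline; compound pinned; 180 s read; EC80 dopamine added; another 180 s read.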
D2 ag-2: human D2 receptor agonism in beta-arrestin assay | P14416 | DiscoveRx PathHunter D2 beta-arrestin, luminescence, 90 min; 100% = 57 uM dopamine signal | actives 0.084% (n = 360,000) | activation, % (test concentration not listed) | AID 624465; in the data active = activation above about 40%; inconclusive = between about 15% and that limit
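Agonist mode: compounds alone added to overnight-plated D2 PathHunter cells for 90 min at 37 C, with 57 uM final dopamine (EC100) defining full response. Beta-arrestin recruitment detected by chemiluminescent reagent, read after 1 h at ambient temperature.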
D3 ag: D3 receptor agonism confirmed, beta-arrestin readout | shares compounds with D2 ag-1 | DiscoveRx D3 beta-arrestin cells, luminescence, 90 min | Potency, µM (top dose mostly 76.9 µM), actives largely listed as activators | actives 4% (n = 2,300) | AID 720506; also: nearly all actives have a fitted effect of over 70% in size
Target sequence (P35462 whole entry, looked up): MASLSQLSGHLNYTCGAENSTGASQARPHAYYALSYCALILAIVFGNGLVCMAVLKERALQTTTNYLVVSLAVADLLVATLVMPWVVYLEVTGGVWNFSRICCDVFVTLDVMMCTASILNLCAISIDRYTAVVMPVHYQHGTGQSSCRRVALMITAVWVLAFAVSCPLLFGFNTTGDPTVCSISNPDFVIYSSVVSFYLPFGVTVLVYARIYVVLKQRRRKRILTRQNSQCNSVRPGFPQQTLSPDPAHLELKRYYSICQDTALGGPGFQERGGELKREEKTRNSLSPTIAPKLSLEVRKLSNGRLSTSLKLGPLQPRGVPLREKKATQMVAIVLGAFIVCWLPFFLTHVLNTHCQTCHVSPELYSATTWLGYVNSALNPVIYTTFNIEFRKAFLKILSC
D2 ag-3: activates human D2 dopamine receptor in D3 counterscreen; shares compounds with D2 ag-1; Potency, µM (series often up to 76.9 µM), hits mostly activators; actives 5.9% (n = 2,300); DiscoveRx PathHunter D2 beta-arrestin, luminescence, 90 min; response scale: percent relative to full dopamine signal; AID 720507; also: nearly all actives have a fitted effect of over 70% in size
Of the large screens only hits and unclear results are named; the others gave an inactive call (follow-up assays come after a bar, where shown); ! = repeats disagree. Unless noted, calls follow the shape of the dose curve; as a rule, active = well fitted activation curve with a large enough effect; inconclusive = small, poorly fitted or top-dose-only effect; inactive = flat fitted curve, though single readings scatter.

CC(C)[C@@]1(NC(=O)[C@@H]2C[C@@H]3c4cccc5[nH]cc(c45)C[C@H]3N(C)C2)O[C@@]2(O)[C@@H]3CCCN3C(=O)[C@H](Cc3ccccc3)N2C1=O	D2 ag-1 91, D2 antag 101 | D3 ag inactive | D2 ag-3 inconclusive
COc1ccc(-c2nn3c(=O)cc(CN4CCN(C(=O)COc5ccc(F)cc5)CC4)nc3s2)cc1	none (no result: D2 PAM-2, D2 antag, D2 ag-2)
OC(COCc1ccc(Cl)cc1)CN1CC=C(c2ccccc2)CC1 (configuration not stated)	D2 PAM-2 71!, D2 antag 85, D2 ag-2 83 | D3 ag 50µM | D2 ag-3 45µM
CSc1ccc(/C=C/c2nc3ccccc3c(=O)n2-c2cccc(Cl)c2C)cc1	none (no result: D2 PAM-2, D2 antag, D2 ag-2)
O=S1(=O)N(Cc2ccccc2)CCCN1Cc1cccc(Cl)c1	none (no result: D2 PAM-2, D2 antag, D2 ag-2)
NCCCN1CCN(c2ccccc2)CC1	D2 antag 95.3, D2 ag-2 inconclusive | D3 ag inactive | D2 ag-3 inactive
Cc1ccc(-c2nc(CN3C(=O)CN=C(c4ccccc4Cl)c4cc(Cl)ccc43)c(C)o2)cc1	none (no result: D2 PAM-2, D2 antag, D2 ag-2)
OC(CN1CC=C(c2ccccc2)CC1)c1ccccc1 (configuration not stated)	D2 ag-1 77, D2 antag 75 | D3 ag inconclusive | D2 ag-3 inconclusive
COc1ccccc1N1CCN(Cc2ccc3c(c2)OCO3)CC1	none (no result: D2 ag-1, D2 PAM-1, D2 antag)
COc1ccccc1N1CCN(Cc2c(F)cccc2Cl)CC1	none
CC(C)[C@@]1(NC(=O)[C@@H]2C=C3c4cccc5[nH]cc(c45)C[C@H]3N(C)C2)O[C@@]2(O)[C@@H]3CCCN3C(=O)[C@H](Cc3ccccc3)N2C1=O	D2 ag-1 64, D2 antag 80 (no result: D2 PAM-2, D2 ag-2)
COc1ccc(-c2nc(CN3C(=O)CN=C(c4ccccc4)c4cc(Cl)ccc43)c(C)o2)cc1	none (no result: D2 PAM-1, D2 PAM-2, D2 antag, D2 ag-2)
CC(C)c1ccc(OCC(=O)N2CCN(CCc3ccccn3)CC2)cc1	none (no result: D2 PAM-1, D2 PAM-2, D2 antag, D2 ag-2)
O=C1CN=C(c2ccccc2Cl)c2cc(Cl)ccc2N1Cc1cccc(Cl)c1	none (no result: D2 PAM-2, D2 antag, D2 ag-2)
CCOc1ccc(N2C(=O)NC(=O)/C(=C\c3ccc(N4CCOCC4)cc3C)C2=O)cc1	D2 ag-1 55 | D3 ag inactive | D2 ag-3 inactive
O=c1[nH]c2ccccc2c(=O)n1-c1ccc(Cl)c(Cl)c1	none (no result: D2 PAM-2, D2 antag, D2 ag-2)
COc1ccccc1N1CCN(Cc2ccccc2)CC1	D2 ag-1 31.3, D2 antag 96.6 | D3 ag inactive | D2 ag-3 inactive
Cc1ccccc1Cn1cccc(C(=O)Nc2nc3ccccc3s2)c1=O	none (no result: D2 PAM-1, D2 PAM-2, D2 antag, D2 ag-2)
CC(C)C[C@H]1C(=O)N2CCCC2[C@]2(O)O[C@](NC(=O)[C@@H]3C=C4c5cccc6[nH]cc(c56)CC4N(C)C3)(C(C)C)C(=O)N12 (some centres not stated)	D2 ag-1 73, D2 PAM-2 54, D2 antag 78, D2 ag-2 122 | D3 ag inconclusive | D2 ag-3 0.28µM
O=C(CN1CC=C(c2ccccc2)CC1)NC(=O)NCc1ccco1	D2 ag-1 54.1, D2 antag 39.6 | D3 ag inactive | D2 ag-3 inactive
CC(=O)OC1(c2ccccc2)CCN(C2CCCCC2)CC1C (configuration not stated)	D2 ag-1 66.6, D2 antag 53.2 | D3 ag inactive | D2 ag-3 inactive
CN1C(=O)/C(=C\c2ccc(N3CCCCC3)o2)C(=O)NC1=S	D2 ag-1 33.4 | D3 ag inactive | D2 ag-3 inactive
Cn1c(=O)oc2cc(S(=O)(=O)NCCN3CCN(c4ccccc4)CC3)ccc21	D2 ag-1 71.5, D2 antag 65.2 | D3 ag inactive | D2 ag-3 inconclusive
Cc1ccc(Cn2cccc(C(=O)Nc3cc(C)on3)c2=O)cc1	none (no result: D2 PAM-2, D2 antag, D2 ag-2)
O=S1(=O)N(Cc2ccccc2Cl)CCCN1Cc1ccccc1Cl	none (no result: D2 PAM-2, D2 antag, D2 ag-2)
O=[N+]([O-])c1cccc2c([N+](=O)[O-])cccc12	none | D3 ag inactive | D2 ag-3 inactive
Cc1cccc(N2C(=O)NC(=O)/C(=C\C=C\c3ccco3)C2=O)c1	none | D3 ag inactive | D2 ag-3 inactive
COC(=O)C1=C(c2ccc(-c3ccccc3)c(F)c2)C[C@@H]2CC[C@H]1N2C(=O)N1CCCCC1	none | D3 ag inactive | D2 ag-3 inactive
COc1ccc(-n2c(/C=C/c3cccc(F)c3)nc3ccccc3c2=O)cc1Cl	none (no result: D2 PAM-2, D2 antag, D2 ag-2)
CC(=O)N1CCC(N2CCCC(C(=O)c3cccc(Cl)c3)C2)CC1 (configuration not stated)	D2 ag-1 84.4, D2 PAM-2 55.4, D2 antag 77.8, D2 ag-2 57.7 | D3 ag inconclusive | D2 ag-3 inconclusive
CCNCC(O)c1cccc(O)c1 (configuration not stated)	D2 ag-1 36, D2 antag 32 | D3 ag inconclusive | D2 ag-3 inconclusive
CCN(CC)S(=O)(=O)c1cc(NC(=O)C(C)N2CC=C(c3ccccc3)CC2)ccc1C (configuration not stated)	D2 ag-1 44.3, D2 ag-2 inconclusive | D3 ag inactive | D2 ag-3 inconclusive
Oc1cc2c(cc1CN1CCN(c3ccccc3F)CC1)OCO2	D2 ag-1 66.2, D2 antag 76.4 | D3 ag inactive | D2 ag-3 inactive
CCN(CC)CCCC(C)N=C(c1ccccc1)c1c(O)n(C)c(=O)n(C)c1=O (configuration not stated)	D2 ag-1 38, D2 antag 69 | D3 ag inactive | D2 ag-3 inactive
COc1ccccc1N1CCN(Cc2ccc(Br)s2)CC1	D2 ag-1 60.6, D2 antag 84.9 | D3 ag inactive | D2 ag-3 inactive
CC[C@@H](CO)NC(=O)[C@@H]1C=C2c3cccc4c3c(cn4C)C[C@H]2N(C)C1	D2 ag-1 54.2!, D2 antag 47.5 | D3 ag inconclusive | D2 ag-3 inactive
NNCc1cccc(O)c1	none
COc1ccccc1CN1CCCC(C(=O)c2ccccc2OC)C1 (configuration not stated)	none
CC(C)C[C@H]1C(=O)N2CCC[C@H]2[C@]2(O)O[C@](NC(=O)[C@@H]3C=C4c5cccc6[nH]c(Br)c(c56)CC4N(C)C3)(C(C)C)C(=O)N12 (some centres not stated)	D2 ag-1 80, D2 PAM-2 inconclusive, D2 antag 94, D2 ag-2 55 | D3 ag inconclusive | D2 ag-3 0.28µM
Cc1cccc(Cn2cccc(C(=O)Nc3nc4ccccc4s3)c2=O)c1	none (no result: D2 PAM-2, D2 antag, D2 ag-2)
O=C(CCN1CC=C(c2ccccc2)CC1)NCc1ccccc1	none (no result: D2 ag-1, D2 PAM-1, D2 antag)
CN(C)c1cccc(CN2CCN(c3ccccc3)CC2)c1	none (no result: D2 ag-1, D2 PAM-1, D2 antag)
CCSc1nnc(NC(=O)c2cccn(Cc3ccccc3Cl)c2=O)s1	none (no result: D2 PAM-2, D2 antag, D2 ag-2)
CN1C(=O)CC(c2ccccc2)Nc2ccccc21 (configuration not stated)	none | D3 ag inactive | D2 ag-3 inactive
COc1ccc(NC(=O)CN2CC=C(c3ccccc3)CC2)cc1S(=O)(=O)N1CCOCC1	D2 ag-1 54 | D3 ag inconclusive | D2 ag-3 inactive
C=CCN1CCc2cccc3c2[C@H]1Cc1ccc(O)c(O)c1-3	D2 ag-1 88, D2 PAM-2 114, D2 antag 89, D2 ag-2 219 | D3 ag 0.02µM | D2 ag-3 0.045µM

Screening data deposited in PubChem BioAssay by National Center for Advancing Translational Sciences (NCATS).
